The full data set covers some 7,900 targets. This sample favours those with a hit. About 0.6% of all pairs of compound and target were hits.
Experiments:
Experiment in all cases: log2 fold change, soluble protein after heating vs DMSO (PISA); higher = thermal stabilisation; K562 cells, 10 uM, 30 min; active = over 0.2 and 3.5 SD of the protein, either way, in both replicates (recomputed)
[1] = compound: C1=CC=C(C=C1)[C@H](COC2=CC3=C(C=C2)NC(=O)N3)NC(=O)C4=CC=CN(C4=O)CC5=CC(=C(C=C5)F)F
In short: (§1)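 K562 cells at 2×10^6 cells/mL were exposed to 10 μM compound for 30 min, then aliquots were heated for 3 min across 48°C-58°C, pooled, and extracted in PBS containing 0.5% NP-40 at 4°C. The supernatant after 21,000xg for 90 min was taken as soluble protein and measured by TMTpro 16plex LC-MS/MS with channel sums equalised. Thermal stability is reported relative to control samples, with values from duplicates. Fold changes are given on a log2 scale.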

[2] = compound: CC1=C(SC2=C1C(=N[C@H](C3=NN=C(N32)C)CC(=O)N)C4=CC=C(C=C4)Cl)C
In short: as §1

[3] = compound: CC1=C2C(=CC=C1)N=C(N(C2=O)C3=CC=CC=C3C)CN4C=NC5=C(N=CN=C54)N
In short: as §1

[4] = compound: Cc1sc2c(c1C)C(c1ccc(Cl)cc1)=N[C@@H](CC(=O)OC(C)(C)C)c1nnc(C)n1-2
In short: as §1

[5] = compound: c1ccc([C@@H]2C[C@H]2NC2CCNCC2)cc1
In short: as §1

Measured: log2 fold change

TUBAL3 (UniProt A6NHL2)
Chain of UniProt A6NHL2 (A6NHL2 whole entry, looked up): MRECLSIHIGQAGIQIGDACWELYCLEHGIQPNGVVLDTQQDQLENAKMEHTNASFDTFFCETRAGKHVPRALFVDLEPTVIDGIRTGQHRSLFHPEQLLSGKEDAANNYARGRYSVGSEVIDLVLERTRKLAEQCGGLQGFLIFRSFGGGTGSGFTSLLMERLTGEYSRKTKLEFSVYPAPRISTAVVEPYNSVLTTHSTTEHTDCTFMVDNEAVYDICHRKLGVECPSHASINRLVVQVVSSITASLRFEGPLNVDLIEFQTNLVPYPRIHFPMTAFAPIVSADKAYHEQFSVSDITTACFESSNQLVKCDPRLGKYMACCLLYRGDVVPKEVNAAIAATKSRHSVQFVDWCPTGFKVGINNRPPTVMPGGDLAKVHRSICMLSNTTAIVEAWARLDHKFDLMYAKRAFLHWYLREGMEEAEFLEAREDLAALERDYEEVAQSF
inactive: [1] -0.196 | [2] -0.012 | [3] 0.096 | [4] -0.051 | [5] 0.029

TNPO2 (UniProt O14787)
inactive: [1] -0.067 | [2] 0.03 | [3] 0.158 | [4] -0.051 | [5] -0.005

VRK2 (UniProt Q86Y07)
inactive: [1] 0.001 | [2] 0.004 | [3] 0.011 | [4] 0.005 | [5] -0.083

TNFAIP8 isoform 4 (UniProt O95379)
inactive: [1] -0.021 | [2] 0.026 | [3] 0.02 | [4] -0.042 | [5] -0.011

UGGT1 (UniProt Q9NYU2)
inactive: [1] 0.032 | [2] 0.027 | [3] -0.003 | [4] -0.007 | [5] -0.021

U2AF1 isoform 2 (UniProt Q01081)
inactive: [1] 0.021 | [2] 0.03 | [3] 0.11 | [4] -0.02 | [5] 0.035

USP48 (UniProt Q86UV5)
inactive: [1] 0

UBA6
inactive: [1] -0.018 | [2] 0 | [3] 0.06 | [4] 0.001 | [5] -0.002

TRMT61A (UniProt Q96FX7)
inactive: [1] 0.157 | [2] -0.033 | [3] -0.051 | [4] 0.141 | [5] -0.049

TMEM263 (UniProt Q8WUH6)
inactive: [1] -0.152 | [2] 0.047 | [3] 0.156 | [4] -0.072 | [5] -0.031

UBE4B isoform 4 (UniProt O95155)
Chain of UniProt O95155 (O95155 whole entry, looked up): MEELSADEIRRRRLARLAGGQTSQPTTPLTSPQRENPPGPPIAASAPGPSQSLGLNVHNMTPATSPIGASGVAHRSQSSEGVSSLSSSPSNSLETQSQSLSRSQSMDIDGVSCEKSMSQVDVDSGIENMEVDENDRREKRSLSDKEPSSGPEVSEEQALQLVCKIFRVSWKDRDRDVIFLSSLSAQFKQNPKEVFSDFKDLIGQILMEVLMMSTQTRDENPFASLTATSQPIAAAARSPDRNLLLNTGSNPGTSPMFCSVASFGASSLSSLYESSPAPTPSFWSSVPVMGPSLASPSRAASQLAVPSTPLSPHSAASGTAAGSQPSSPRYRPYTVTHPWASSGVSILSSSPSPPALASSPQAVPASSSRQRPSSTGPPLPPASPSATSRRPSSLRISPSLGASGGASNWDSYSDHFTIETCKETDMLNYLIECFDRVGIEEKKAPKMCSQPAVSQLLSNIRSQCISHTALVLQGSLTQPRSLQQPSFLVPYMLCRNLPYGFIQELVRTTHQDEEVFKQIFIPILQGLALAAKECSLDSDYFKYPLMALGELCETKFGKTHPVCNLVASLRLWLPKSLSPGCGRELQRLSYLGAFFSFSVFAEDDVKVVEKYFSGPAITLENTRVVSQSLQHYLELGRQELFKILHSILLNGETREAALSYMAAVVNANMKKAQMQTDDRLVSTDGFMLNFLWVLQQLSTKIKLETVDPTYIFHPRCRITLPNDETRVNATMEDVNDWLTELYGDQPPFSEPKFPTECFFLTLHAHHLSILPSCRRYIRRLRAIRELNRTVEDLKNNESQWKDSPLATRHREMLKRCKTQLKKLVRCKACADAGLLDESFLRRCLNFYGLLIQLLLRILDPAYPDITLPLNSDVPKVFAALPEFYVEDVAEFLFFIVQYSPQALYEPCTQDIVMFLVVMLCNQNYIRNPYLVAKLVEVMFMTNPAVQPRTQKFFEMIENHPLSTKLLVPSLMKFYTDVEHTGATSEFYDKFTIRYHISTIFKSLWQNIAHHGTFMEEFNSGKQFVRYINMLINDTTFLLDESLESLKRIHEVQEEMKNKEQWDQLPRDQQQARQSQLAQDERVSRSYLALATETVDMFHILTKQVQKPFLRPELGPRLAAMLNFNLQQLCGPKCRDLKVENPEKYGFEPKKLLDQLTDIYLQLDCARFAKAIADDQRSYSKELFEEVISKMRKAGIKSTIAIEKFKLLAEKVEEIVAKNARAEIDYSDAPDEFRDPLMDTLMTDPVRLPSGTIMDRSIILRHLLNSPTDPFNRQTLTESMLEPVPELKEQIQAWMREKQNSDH
inactive: [1] -0.019 | [2] 0.03 | [3] 0.019 | [4] 0.006 | [5] -0.003

VPS8 (UniProt Q8N3P4)
inactive: [1] -0.08 | [2] 0.106 | [3] 0.042 | [4] -0.034 | [5] 0.017

UBE4A isoform 2 (UniProt Q14139)
inactive: [1] -0.051 | [2] -0.067 | [3] 0.013 | [4] 0.013 | [5] 0.081

WNK1 isoform 7 (UniProt Q9H4A3)
inactive: [1] -0.011 | [2] 0.023 | [3] 0.049 | [4] -0.007 | [5] -0.003

TOE1 (UniProt Q96GM8)
inactive: [1] 0.049 | [2] -0.036 | [3] -0.095 | [4] 0.065 | [5] 0.014

WARS1 (UniProt G3V5U1)
inactive: [1] 0.193

UCHL5 isoform 3 (UniProt Q9Y5K5)
inactive: [1] 0.021 | [2] 0.232 | [3] -0.123 | [4] 0.069 | [5] 0.167

TPP1 (UniProt O14773)
inactive: [1] 0.019 | [2] 0.048 | [3] -0.02 | [4] 0.036 | [5] -0.067

VWA8 (UniProt A3KMH1)
inactive: [1] -0.03 | [2] 0.023 | [3] 0.091 | [4] -0.044 | [5] -0.052

XPO6 (UniProt Q96QU8)
Chain of UniProt Q96QU8 (Q96QU8 whole entry, looked up): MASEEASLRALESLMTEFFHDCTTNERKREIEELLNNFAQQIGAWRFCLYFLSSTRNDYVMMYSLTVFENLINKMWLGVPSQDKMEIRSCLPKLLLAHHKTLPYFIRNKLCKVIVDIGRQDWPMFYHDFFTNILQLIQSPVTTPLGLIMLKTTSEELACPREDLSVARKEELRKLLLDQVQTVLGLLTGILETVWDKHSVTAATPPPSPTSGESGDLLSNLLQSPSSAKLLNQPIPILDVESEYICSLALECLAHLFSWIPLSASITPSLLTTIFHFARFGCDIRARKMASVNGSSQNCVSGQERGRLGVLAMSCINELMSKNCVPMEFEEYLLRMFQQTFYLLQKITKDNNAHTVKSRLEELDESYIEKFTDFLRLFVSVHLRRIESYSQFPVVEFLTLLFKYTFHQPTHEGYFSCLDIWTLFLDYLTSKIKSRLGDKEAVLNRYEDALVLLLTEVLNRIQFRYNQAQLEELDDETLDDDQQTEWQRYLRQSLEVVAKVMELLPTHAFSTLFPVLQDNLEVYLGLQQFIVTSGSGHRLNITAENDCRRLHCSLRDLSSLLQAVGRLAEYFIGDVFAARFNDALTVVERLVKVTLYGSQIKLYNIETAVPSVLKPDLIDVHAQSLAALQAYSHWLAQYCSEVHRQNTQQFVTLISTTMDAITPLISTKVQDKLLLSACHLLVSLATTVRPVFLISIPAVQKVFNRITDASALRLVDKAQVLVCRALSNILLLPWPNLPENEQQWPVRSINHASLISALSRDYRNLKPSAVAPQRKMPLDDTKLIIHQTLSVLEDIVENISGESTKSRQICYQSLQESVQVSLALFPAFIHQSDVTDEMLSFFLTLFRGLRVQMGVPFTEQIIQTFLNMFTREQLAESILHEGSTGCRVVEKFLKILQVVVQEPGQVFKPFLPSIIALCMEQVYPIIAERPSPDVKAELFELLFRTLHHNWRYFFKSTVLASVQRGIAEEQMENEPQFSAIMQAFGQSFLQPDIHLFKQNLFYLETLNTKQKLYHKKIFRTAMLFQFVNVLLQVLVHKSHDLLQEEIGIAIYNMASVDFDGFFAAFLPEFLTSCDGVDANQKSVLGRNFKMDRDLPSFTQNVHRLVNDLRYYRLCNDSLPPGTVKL
inactive: [1] 0.35 | [2] 0.019 | [3] 0.082 | [4] 0.015 | [5] -0.072

UPF3B (UniProt Q9BZI7)
inactive: [1] 0.259 | [2] -0.211 | [3] -0.161 | [4] 0.363 | [5] -0.001

WDR4 isoform 3 (UniProt P57081)
inactive: [1] -0.18

WDR47 (UniProt O94967)
inactive: [1] 0.019 | [2] 0.004 | [3] -0.042 | [4] -0.031 | [5] 0.078

TMEM189-UBE2V1 (UniProt I3L0A0)
inactive: [1] -0.047 | [2] 0.02 | [3] 0.102 | [4] -0.02 | [5] 0.048

TOM1L1 (UniProt O75674)
inactive: [1] -0.019 | [2] 0.045 | [3] 0.034 | [4] 0.009 | [5] 0.023

WARS1 (UniProt G3V3P2)
inactive: [1] 0.095

XPNPEP1 isoform 3 (UniProt Q9NQW7)
inactive: [1] -0.017 | [2] 0.081 | [3] 0.021 | [4] 0.002 | [5] -0.029

USP14 (UniProt P54578)
inactive: [1] -0.031 | [2] 0.03 | [3] 0.046 | [4] -0.028 | [5] -0.025

TOMM20 (UniProt Q15388)
inactive: [1] 0.021 | [2] 0.025 | [3] 0.028 | [4] 0.006 | [5] 0.008

TRAPPC3 (UniProt O43617)
inactive: [1] -0.025 | [2] 0.03 | [3] 0.036 | [4] -0.024 | [5] 0.007

UXT isoform 2 (UniProt Q9UBK9)
inactive: [1] 0.046 | [2] 0.063 | [3] 0.065 | [4] -0.005 | [5] -0.077

TMEM184C (UniProt Q9NVA4)
inactive: [1] 0 | [2] 0.078 | [3] 0.022 | [4] 0.045 | [5] 0.22

VPS35L (UniProt Q7Z3J2)
Chain of UniProt Q7Z3J2 (Q7Z3J2 whole entry, looked up): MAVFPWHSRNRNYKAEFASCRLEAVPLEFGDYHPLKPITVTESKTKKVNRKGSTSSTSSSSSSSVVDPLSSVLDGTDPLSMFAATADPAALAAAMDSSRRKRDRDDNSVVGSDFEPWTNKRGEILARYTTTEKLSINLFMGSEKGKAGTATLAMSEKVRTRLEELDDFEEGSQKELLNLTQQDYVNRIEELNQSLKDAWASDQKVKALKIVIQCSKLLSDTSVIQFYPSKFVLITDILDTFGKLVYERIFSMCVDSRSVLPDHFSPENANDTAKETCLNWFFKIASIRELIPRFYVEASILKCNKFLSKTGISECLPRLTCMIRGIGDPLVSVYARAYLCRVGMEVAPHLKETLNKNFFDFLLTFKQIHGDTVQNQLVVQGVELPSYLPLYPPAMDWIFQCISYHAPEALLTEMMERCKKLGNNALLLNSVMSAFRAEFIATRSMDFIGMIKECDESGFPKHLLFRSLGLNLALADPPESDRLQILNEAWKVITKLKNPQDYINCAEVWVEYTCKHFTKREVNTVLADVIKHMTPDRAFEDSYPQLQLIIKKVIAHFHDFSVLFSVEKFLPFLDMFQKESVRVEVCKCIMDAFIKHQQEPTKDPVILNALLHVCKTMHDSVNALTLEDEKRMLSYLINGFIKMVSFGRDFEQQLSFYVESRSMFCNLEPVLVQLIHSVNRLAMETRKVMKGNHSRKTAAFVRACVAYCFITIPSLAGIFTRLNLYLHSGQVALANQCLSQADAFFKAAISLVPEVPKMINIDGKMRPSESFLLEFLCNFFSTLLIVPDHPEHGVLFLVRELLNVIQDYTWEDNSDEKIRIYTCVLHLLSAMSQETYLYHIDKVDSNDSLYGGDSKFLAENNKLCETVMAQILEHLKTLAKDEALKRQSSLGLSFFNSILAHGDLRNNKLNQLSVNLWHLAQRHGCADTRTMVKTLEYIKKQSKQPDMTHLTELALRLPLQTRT
inactive: [1] -0.046 | [2] -0.13 | [3] 0.011 | [4] -0.024 | [5] 0

USP9X (UniProt Q93008)
inactive: [1] -0.049 | [2] 0.028 | [3] 0.057 | [4] 0.012 | [5] -0.007

TNFRSF10A (UniProt O00220)
inactive: [1] 0.033 | [2] 0.006 | [3] -0.058 | [4] 0.024 | [5] 0.01

WRB (UniProt O00258)
Chain of UniProt O00258 (O00258 whole entry, looked up): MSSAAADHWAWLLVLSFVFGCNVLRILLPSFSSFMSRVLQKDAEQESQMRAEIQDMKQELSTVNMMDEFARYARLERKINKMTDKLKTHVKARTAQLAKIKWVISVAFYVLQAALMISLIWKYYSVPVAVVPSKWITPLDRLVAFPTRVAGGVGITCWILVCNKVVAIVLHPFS
inactive: [1] 0.002 | [2] -0.007 | [3] -0.015 | [4] 0.005 | [5] 0.01

TTC38 (UniProt Q5R3I4)
inactive: [1] 0.046 | [2] 0.049 | [3] 0.032 | [4] -0.061 | [5] -0.016

VAMP7 (UniProt P51809)
inactive: [1] 0.007 | [2] 0.044 | [3] 0.077 | [4] -0.047 | [5] 0.015

TMEM106B (UniProt Q9NUM4)
inactive: [1] 0.039 | [2] -0.022 | [3] -0.008 | [4] -0.097 | [5] 0.034

UTP14A (UniProt Q9BVJ6)
Chain of UniProt Q9BVJ6 (Q9BVJ6 whole entry, looked up): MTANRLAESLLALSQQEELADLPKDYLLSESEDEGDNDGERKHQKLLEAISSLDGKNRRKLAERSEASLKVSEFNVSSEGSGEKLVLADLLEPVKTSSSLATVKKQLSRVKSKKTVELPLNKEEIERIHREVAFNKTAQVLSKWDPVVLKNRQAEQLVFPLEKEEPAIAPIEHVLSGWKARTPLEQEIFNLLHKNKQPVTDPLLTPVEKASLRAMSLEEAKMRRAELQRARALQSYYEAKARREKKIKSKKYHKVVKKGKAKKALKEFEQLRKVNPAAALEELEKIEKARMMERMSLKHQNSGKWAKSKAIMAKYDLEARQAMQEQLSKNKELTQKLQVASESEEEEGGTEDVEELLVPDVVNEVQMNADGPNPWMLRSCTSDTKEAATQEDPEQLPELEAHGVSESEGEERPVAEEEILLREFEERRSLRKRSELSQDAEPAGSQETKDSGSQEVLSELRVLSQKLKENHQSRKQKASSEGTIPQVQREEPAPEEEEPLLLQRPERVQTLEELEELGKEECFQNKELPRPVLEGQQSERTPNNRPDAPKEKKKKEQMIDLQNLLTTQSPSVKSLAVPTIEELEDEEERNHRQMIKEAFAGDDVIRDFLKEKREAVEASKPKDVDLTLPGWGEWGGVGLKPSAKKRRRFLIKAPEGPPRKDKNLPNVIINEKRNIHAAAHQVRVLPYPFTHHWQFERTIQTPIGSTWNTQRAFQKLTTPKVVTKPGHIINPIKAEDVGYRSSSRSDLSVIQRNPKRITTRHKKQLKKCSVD
inactive: [1] 0.039 | [2] -0.276 | [3] -0.154 | [4] 0.124 | [5] 0.029

UFL1 (UniProt O94874)
inactive: [1] -0.072 | [2] 0.012 | [3] 0.039 | [4] 0.001 | [5] -0.066

VPS41 (UniProt P49754)
inactive: [1] -0.028 | [2] 0.06 | [3] 0.152 | [4] -0.017 | [5] -0.052

WBP4 (UniProt O75554)
inactive: [1] 0.012 | [2] 0.009 | [3] -0.024 | [4] 0.014 | [5] 0.051

VPS72 isoform 2 (UniProt Q15906)
inactive: [1] 0.123 | [2] -0.106 | [3] 0.055 | [4] 0.05 | [5] -0.013

TXNL1 (UniProt O43396)
Chain of UniProt O43396 (O43396 whole entry, looked up): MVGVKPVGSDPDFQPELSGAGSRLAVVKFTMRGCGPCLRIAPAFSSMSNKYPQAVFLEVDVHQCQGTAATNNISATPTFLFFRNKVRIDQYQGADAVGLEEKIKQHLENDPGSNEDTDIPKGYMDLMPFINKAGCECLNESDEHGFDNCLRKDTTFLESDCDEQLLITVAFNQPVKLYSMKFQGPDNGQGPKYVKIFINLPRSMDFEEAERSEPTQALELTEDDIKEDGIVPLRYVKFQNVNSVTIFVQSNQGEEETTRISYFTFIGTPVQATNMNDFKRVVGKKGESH
inactive: [1] 0.005 | [2] 0.051 | [3] 0.056 | [4] -0.01 | [5] 0.015

USP25 isoform 3 (UniProt Q9UHP3)
inactive: [1] -0.02 | [2] 0.024 | [3] 0.068 | [4] -0.007 | [5] -0.007

WDR4 (UniProt P57081)
inactive: [1] -0.074 | [2] 0.048 | [3] -0.004 | [4] -0.025 | [5] -0.008

VPS50 (UniProt Q96JG6)
inactive: [1] -0.039 | [2] 0.055 | [3] 0.022 | [4] -0.013 | [5] 0.01

TNFRSF8 (UniProt P28908)
inactive: [1] 0.012 | [2] 0.053 | [3] 0.036 | [4] -0.04 | [5] 0.021

TMTC3 (UniProt Q6ZXV5)
inactive: [1] -0.012 | [2] 0.019 | [3] 0.011 | [4] -0.034 | [5] 0.005

UBA1 (UniProt P22314)
inactive: [1] -0.162 | [2] 0.044 | [3] 0.134 | [4] 0.044 | [5] -0.08

TRAPPC6B (UniProt Q86SZ2)
inactive: [1] -0.007 | [2] 0.061 | [3] 0.048 | [4] -0.033 | [5] -0.013

TNPO1 (UniProt Q92973)
inactive: [1] -0.017 | [2] 0.008 | [3] -0.012 | [4] -0.009 | [5] 0.018

WDR46 (UniProt O15213)
inactive: [1] 0.058 | [2] -0.35 | [3] -0.302 | [4] 0.246 | [5] -0.005

VTI1A (UniProt Q96AJ9)
inactive: [1] 0.032 | [2] 0.009 | [3] 0.091 | [4] -0.023 | [5] 0.07

From the supplement of paper PMC10849652
